Tests used:
Test in all cases: log2 ratio of Biotin-Ahx-Ub-VS probe labelling (fragment/DMSO); higher = less target engagement (more negative = stronger competition), active = hit call of the paper (q ≤ 0.05, log2 ratio ≤ -1)
Conditions in all cases: compound concentration: 200 uM; treatment time: 3 h
[1] = target: T1, USP42 (UniProt Q9H9J4)
T1 sequence (whole entry): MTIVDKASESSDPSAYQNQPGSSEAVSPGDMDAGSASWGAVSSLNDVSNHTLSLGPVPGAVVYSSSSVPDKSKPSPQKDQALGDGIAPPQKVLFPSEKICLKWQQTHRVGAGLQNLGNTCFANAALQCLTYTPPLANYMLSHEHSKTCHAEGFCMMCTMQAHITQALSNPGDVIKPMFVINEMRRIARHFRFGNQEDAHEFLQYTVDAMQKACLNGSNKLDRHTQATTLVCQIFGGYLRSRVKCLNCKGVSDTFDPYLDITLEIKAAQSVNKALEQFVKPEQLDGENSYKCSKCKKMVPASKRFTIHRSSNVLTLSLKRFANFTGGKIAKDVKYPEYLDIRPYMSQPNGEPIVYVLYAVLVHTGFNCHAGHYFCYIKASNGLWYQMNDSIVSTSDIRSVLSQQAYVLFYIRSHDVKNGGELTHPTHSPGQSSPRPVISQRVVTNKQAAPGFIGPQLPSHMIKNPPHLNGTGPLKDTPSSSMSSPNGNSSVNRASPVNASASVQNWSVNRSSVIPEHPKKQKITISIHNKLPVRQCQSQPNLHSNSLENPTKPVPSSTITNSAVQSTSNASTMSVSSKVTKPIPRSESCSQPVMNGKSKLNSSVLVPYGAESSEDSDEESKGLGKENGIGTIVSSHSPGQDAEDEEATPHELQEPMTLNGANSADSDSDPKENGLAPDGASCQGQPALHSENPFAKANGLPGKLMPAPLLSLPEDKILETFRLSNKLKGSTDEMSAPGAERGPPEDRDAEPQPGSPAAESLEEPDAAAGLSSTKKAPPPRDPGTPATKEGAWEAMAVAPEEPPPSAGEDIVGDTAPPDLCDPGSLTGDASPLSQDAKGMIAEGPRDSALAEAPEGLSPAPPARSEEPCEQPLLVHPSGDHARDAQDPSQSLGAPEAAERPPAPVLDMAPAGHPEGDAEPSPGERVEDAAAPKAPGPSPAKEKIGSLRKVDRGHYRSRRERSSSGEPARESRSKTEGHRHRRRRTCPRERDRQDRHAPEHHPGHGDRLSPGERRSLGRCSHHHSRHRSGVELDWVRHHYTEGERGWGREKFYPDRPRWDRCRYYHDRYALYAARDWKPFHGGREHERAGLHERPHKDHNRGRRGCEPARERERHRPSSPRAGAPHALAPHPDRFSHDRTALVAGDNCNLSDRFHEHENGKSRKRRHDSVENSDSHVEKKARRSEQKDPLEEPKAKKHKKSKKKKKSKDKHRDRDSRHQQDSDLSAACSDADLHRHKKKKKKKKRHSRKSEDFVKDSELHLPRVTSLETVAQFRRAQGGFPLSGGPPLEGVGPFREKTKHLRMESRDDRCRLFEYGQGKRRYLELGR
Method in brief: (§1)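 HEK293T lysate (495 µg per sample, in Tris/CHAPS/IGEPAL buffer with protease inhibitors) was exposed in triplicate for 3 h to fragment at 200 µM or to vehicle, then to Biotin-Ahx-Ub-VS at 0.5 µM final for 1 h. Labelled DUBs were enriched on NeutrAvidin, digested with LysC and trypsin, and analysed by diaPASEF LC-MS/MS. Spectronaut label-free quantities were normalised to the global median, and values are average log2 ratios of fragment over vehicle from an unpaired t-test. Only proteins with ≥2 unique peptides were used.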

[2] = target: USP46 (UniProt P62068)
Method in brief: as §1

[3] = target: T2, USP47 (UniProt Q96K76)
T2 sequence (whole entry): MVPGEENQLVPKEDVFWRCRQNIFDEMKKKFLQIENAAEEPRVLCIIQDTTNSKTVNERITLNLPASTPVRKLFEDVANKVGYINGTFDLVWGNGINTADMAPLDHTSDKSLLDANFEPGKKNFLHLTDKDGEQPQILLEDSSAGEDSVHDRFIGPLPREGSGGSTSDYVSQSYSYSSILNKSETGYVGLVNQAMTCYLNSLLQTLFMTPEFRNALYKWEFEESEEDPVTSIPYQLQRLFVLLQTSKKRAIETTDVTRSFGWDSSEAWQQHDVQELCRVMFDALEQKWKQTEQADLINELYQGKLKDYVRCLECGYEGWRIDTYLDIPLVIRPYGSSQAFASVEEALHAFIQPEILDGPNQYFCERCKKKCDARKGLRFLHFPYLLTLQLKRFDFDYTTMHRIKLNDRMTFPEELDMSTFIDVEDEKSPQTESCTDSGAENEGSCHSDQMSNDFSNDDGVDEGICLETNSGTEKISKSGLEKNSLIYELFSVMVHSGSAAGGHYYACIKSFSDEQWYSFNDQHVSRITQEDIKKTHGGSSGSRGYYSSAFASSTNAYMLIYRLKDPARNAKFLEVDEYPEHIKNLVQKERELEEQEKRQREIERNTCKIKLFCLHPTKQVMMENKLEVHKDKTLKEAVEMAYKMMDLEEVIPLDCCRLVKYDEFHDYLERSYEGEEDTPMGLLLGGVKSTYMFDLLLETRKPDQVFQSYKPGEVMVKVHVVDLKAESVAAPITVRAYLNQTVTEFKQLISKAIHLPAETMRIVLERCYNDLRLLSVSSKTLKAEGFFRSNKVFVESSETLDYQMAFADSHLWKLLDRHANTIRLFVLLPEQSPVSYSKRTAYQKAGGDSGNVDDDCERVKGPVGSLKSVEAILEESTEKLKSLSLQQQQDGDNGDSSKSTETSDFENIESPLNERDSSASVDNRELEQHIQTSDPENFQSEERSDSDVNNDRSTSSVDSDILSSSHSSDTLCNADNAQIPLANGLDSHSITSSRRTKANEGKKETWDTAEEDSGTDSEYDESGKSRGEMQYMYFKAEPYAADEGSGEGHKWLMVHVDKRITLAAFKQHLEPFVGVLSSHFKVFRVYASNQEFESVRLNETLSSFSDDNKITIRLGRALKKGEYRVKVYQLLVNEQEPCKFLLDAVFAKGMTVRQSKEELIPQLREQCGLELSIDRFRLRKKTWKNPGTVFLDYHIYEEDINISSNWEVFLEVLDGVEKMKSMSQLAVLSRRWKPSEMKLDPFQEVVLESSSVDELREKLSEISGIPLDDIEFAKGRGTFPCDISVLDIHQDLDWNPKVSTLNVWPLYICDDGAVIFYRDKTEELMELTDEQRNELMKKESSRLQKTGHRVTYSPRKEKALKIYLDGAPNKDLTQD
Method in brief: as §1

[4] = target: T3, USP48 (UniProt Q86UV5)
T3 sequence (whole entry): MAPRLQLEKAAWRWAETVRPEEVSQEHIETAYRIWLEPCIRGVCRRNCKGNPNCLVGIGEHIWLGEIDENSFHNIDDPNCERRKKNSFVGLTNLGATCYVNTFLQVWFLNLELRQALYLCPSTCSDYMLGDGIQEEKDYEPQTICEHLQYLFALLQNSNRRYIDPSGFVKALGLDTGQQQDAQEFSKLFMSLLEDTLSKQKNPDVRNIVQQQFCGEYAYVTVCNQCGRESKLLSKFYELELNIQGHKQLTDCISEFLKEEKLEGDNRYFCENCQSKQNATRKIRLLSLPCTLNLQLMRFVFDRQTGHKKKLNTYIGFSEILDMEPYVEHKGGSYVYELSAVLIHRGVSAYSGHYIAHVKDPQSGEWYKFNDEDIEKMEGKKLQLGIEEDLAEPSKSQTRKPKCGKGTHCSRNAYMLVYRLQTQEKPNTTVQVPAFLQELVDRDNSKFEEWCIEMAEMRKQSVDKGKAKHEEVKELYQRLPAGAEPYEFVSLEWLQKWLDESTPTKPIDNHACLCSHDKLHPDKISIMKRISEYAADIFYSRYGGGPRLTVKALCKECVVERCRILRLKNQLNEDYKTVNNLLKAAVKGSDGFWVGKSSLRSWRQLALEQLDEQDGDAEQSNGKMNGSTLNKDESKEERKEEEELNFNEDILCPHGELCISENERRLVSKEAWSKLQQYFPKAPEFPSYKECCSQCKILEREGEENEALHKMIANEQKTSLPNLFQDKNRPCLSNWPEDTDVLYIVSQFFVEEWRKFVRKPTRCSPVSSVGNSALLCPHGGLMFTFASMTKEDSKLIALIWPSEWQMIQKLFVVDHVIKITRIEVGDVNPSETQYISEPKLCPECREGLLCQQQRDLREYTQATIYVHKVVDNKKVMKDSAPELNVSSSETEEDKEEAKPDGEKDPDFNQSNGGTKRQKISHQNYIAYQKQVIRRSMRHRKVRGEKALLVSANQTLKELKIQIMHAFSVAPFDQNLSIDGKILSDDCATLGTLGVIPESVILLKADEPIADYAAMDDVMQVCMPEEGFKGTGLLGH
Method in brief: as §1

[5] = target: T4, USP5 (UniProt P45974)
T4 sequence (whole entry): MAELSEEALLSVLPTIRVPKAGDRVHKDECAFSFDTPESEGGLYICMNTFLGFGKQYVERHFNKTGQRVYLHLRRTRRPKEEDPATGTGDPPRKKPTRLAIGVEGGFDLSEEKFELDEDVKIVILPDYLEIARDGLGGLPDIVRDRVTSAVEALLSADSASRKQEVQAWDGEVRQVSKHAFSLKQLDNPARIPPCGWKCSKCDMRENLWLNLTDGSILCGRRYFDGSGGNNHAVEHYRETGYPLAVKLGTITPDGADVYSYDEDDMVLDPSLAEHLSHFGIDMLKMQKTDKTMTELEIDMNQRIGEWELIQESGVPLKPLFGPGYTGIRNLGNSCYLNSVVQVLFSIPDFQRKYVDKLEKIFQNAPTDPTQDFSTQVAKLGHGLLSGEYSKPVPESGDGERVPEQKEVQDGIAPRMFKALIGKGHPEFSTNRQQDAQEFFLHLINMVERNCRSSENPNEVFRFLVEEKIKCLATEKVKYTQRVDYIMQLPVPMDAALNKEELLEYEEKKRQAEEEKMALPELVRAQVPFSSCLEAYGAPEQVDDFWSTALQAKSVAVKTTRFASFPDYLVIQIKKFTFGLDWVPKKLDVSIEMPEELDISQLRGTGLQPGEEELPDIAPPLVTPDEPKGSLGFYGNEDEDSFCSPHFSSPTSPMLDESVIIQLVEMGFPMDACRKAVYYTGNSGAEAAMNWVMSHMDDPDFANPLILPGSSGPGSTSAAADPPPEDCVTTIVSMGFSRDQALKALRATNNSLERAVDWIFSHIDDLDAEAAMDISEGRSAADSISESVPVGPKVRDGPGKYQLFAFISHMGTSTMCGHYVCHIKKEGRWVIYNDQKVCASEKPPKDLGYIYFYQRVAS
Method in brief: as §1

[6] = target: USP54 (UniProt Q70EL1)
Method in brief: as §1

[7] = target: USP7 (UniProt Q93009)
Method in brief: as §1

[8] = target: T5, USP8 (UniProt P40818)
T5 sequence (whole entry): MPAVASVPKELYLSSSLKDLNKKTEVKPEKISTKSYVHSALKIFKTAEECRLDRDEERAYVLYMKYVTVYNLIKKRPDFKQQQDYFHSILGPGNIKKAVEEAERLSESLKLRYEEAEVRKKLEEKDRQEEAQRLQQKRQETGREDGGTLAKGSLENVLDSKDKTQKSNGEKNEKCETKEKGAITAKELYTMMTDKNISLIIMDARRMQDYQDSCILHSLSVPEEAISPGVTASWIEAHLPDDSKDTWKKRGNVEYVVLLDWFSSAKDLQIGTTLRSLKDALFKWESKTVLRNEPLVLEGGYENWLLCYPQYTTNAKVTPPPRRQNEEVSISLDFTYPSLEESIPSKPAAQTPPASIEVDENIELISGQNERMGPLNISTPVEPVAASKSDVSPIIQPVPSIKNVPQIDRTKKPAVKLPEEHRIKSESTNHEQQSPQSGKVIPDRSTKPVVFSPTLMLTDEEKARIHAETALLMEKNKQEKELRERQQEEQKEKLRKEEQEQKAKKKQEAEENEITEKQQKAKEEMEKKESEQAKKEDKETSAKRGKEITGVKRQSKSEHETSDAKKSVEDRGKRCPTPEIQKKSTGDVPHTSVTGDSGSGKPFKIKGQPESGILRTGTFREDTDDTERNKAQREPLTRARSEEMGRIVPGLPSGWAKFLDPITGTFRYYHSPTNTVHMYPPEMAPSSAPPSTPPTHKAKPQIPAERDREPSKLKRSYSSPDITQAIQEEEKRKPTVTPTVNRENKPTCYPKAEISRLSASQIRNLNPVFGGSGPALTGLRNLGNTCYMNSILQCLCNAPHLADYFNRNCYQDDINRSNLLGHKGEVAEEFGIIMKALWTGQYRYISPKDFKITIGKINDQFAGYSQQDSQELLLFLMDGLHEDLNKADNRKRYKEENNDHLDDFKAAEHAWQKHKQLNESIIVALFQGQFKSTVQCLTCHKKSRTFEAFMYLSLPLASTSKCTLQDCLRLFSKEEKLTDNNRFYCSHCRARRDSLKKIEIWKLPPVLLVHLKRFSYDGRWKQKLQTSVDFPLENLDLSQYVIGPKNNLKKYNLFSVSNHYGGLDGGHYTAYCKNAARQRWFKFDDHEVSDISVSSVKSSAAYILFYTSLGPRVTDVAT
Method in brief: as §1

Measured: log2 ratio of Biotin-Ahx-Ub-VS probe labelling

Chain of USP54 (Q70EL1 whole entry): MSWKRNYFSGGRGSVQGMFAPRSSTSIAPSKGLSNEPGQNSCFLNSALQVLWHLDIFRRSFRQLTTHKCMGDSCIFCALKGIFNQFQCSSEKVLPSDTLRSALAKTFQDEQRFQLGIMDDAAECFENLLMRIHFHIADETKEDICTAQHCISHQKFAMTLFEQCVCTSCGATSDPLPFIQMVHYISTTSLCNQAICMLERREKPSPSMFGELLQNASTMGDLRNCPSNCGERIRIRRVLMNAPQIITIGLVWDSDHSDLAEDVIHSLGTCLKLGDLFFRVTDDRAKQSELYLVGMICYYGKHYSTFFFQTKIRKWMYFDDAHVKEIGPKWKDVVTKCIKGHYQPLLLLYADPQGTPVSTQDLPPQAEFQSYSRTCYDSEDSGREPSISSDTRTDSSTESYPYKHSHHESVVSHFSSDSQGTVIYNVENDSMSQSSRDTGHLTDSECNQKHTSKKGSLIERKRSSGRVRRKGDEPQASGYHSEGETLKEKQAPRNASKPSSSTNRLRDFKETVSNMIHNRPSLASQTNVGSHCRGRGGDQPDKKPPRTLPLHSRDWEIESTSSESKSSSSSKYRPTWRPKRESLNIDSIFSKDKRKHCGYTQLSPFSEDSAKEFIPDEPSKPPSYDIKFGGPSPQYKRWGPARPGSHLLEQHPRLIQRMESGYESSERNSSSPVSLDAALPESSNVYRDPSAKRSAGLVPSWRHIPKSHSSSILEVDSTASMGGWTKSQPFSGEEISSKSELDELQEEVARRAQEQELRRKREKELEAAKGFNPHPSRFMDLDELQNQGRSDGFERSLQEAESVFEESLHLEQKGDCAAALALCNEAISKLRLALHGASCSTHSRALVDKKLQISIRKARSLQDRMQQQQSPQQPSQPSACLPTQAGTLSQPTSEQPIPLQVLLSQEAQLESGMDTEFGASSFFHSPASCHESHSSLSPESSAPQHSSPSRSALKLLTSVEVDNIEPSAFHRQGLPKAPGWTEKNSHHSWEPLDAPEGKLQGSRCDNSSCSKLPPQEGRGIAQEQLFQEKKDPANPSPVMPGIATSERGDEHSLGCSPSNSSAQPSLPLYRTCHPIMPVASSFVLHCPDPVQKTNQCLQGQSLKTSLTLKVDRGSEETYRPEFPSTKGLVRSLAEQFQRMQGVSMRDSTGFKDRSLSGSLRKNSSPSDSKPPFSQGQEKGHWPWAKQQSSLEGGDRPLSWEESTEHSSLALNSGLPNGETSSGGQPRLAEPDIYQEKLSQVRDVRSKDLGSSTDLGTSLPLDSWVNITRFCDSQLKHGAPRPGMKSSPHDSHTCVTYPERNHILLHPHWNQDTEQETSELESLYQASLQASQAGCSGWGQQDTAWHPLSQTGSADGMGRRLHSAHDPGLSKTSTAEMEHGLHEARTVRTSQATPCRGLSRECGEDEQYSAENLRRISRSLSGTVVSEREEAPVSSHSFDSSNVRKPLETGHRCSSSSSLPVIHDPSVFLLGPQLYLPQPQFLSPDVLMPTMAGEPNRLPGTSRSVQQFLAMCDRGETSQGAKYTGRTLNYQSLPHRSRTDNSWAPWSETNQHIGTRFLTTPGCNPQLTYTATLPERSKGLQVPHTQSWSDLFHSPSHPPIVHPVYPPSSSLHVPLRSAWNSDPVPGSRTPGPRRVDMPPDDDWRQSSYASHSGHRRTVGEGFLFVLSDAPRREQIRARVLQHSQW
Chain of USP7 (Q93009 whole entry, looked up): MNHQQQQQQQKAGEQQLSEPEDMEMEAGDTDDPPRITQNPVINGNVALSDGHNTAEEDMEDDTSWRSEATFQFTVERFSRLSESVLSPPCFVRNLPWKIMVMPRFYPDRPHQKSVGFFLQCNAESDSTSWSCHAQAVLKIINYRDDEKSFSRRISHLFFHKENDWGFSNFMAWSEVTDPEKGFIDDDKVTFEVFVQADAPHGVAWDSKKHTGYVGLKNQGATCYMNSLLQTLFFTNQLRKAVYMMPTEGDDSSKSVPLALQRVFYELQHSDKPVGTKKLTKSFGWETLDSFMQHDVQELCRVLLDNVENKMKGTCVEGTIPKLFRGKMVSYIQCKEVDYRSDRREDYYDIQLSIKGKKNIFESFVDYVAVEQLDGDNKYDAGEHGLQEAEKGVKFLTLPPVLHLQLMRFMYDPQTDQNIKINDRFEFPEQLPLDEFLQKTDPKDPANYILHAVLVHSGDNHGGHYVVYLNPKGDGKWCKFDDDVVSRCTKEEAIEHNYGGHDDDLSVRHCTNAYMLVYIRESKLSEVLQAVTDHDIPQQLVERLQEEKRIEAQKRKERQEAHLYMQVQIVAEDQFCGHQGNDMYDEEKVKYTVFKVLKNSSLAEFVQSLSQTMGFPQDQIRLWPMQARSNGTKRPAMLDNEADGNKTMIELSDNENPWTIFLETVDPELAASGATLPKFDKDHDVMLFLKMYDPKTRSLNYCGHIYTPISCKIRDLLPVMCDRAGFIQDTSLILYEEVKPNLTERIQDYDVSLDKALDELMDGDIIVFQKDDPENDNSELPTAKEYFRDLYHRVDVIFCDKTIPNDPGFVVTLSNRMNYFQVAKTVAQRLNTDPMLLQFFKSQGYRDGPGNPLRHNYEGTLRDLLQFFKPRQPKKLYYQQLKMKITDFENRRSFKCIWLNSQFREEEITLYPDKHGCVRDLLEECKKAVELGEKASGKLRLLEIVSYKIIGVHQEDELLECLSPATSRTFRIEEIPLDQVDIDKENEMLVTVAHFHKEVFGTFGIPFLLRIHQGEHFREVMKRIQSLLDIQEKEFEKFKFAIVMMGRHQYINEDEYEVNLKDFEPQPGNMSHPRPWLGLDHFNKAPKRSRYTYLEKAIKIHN
Chain of USP46 (P62068 whole entry): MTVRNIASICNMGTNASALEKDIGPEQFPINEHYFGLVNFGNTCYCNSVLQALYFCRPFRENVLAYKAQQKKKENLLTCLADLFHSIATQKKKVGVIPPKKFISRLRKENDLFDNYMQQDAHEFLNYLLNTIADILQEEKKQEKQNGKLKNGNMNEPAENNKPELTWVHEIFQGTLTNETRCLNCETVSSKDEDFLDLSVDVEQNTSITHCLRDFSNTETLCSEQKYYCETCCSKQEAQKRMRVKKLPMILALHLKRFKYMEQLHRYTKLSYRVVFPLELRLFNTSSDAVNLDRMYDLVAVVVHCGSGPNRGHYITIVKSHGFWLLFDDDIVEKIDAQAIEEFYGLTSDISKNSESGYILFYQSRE

O=C(CCl)Nc1ccc(N2CCCC2=O)cc1
inactive: [1] -0.131 | [2] 0.132 | [3] 0.214 | [4] -0.192 | [5] -0.0866 | [6] 0.313 | [7] -0.0242 | [8] 0.198

Source: the supplement of paper PMC11732987, “Enantioselective OTUD7B fragment discovery through chemoproteomics screening and high-throughput optimisation” (Communications Chemistry, 2025)
